From PubChem BioAssay
Rows were chosen to be rich in hits. Some 11% of all compounds tested hit in one or more screens of this group.
Bst PK mod: modulators of Bacillus stearothermophilus pyruvate kinase; purified pyruvate kinase, luminescence ATP production; ribose 5-phosphate activator present at AC10; Potency, µM; 1.2% of 51,000 active; AID 361; in the data active = potency below about 11 µM; inconclusive = mostly about 12 µM to 25 µM;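 the screen sought inhibitors and activators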
HADH2 inh: inhibitors of human HADH2 dehydrogenase; recombinant HADH2, NADH fluorescence, beta-hydroxybutyryl-CoA; Potency, µM (top dose mostly 57.1 µM), actives largely listed as inhibitors; 3.4% of 73,000 active; also: nearly all actives have a fitted effect of over 60% in size
Target sequence (Q99714 whole entry, looked up, one chain of several): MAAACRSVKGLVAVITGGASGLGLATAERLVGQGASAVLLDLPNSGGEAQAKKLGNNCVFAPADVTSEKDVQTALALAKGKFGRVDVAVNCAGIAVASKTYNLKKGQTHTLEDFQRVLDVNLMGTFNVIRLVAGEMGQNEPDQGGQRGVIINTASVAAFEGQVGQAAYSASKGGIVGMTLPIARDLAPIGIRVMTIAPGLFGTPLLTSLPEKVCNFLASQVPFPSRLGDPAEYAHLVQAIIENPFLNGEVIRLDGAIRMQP
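Buffer 100 mM Tris-HCl pH 9.0/0.01% Tween-20; HADH2 20 nM; NAD+ 1 mM; beta-hydroxybutyryl-CoA 90 uM (all final). 15 min cpd preincubation, RT.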
ALOX15 inhib: 15-hLO (ALOX15) enzyme inhibition | AID 887 | Potency, µM (top dose mostly 57.1 µM), hits mostly inhibitors | 1.4% of 74,000 active | purified 15hLO-1, xylenol orange hydroperoxide absorbance | P16050; also: nearly all actives have a fitted effect of over 55% in size
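Purified human 15hLO-1 (40 nM) in 25 mM Hepes pH 7.5, 0.01% Triton X-100, preincubated 15 min RT with compound, then 50 uM arachidonic acid for 6 min. Hydroperoxide read by ferrous/xylenol orange, 30 min; 573/405 nm absorbance ratio gave progress.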
FLuc inh: blocks Photinus pyralis firefly luciferase activity; 2.2% of 72,000 active; Potency, µM (titrated, usually from 57.1 µM), usual class: inhibitors; purified firefly luciferase, luminescence, 8 min; AID 411; also: nearly all actives have a fitted effect of over 40% in size
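Inhibition of light generation by firefly luciferase from ATP and luciferin was profiled with concentration-response curves per sample, ATP held at 10 uM within the enzyme's linear range. Plates were read by luminescence after an 8-minute ambient incubation.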
ERK AVP block: blocks ERK signaling stimulated by vasopressin | Potency, µM (doses to about 57.5 µM), usual class: inhibitors | AID 995 | 0.99% of 72,000 active | HEK293-V1b, vasopressin-stimulated pERK AlphaScreen; also: nearly all actives have a fitted effect of over 55% in size
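HEK293 cells stably expressing V1b receptor, seeded overnight in 1% FBS, were treated with compounds for 30 min at 37C, then stimulated 5 min with 25 nM vasopressin; phospho-ERK read by AlphaScreen SureFire after lysis.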
HSD17B inh: blocks hydroxysteroid 17-beta dehydrogenase activity | AID 893 | Potency, µM (series often up to 57.1 µM), actives largely listed as inhibitors | 7.6% of 75,000 active | Q99714 | recombinant HSD17B10, NADH fluorescence kinetic;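 also: the protocol describes HADH2 (HSD17B10) and not the HSD17B4 of the title; nearly all actives have a fitted effect of over 70% in size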
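20 nM HADH2, pH 9.0 Tris/Tween; cpd preinc 15 min RT; start w/ 1 mM NAD+ + 90 uM b-hydroxybutyryl-CoA; kinetic fluor ex360/em450 q30s x 4 min; delta last-first.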
Each line names hits and unclear results; the compound was inactive in the other large screens; ! = not active in a repeat. Unless noted, calls follow the shape of the dose curve; as a rule, active = well fitted curve in the direction sought with a large enough effect; inconclusive = small, poorly fitted or top-dose-only effect, or another doubt; inactive = no such curve, though single readings can be large; an effect the other way counts as inactive or inconclusive.

COC(=O)c1ccccc1NC(=O)NCc1cccnc1	HSD17B inh 32µM
Cc1cc(=O)oc2cc(OCC(=O)N3c4ccccc4CC3C)ccc12 (configuration not stated)	HSD17B inh 25µM
COc1ccc(NC(=O)c2cccs2)cc1OC	none
CCCCc1cc(=O)oc2cc(OCC(=O)N(CC)CC)c(Cl)cc12	HSD17B inh 32µM (no result: Bst PK mod)
Cn1c(=O)c(-c2ccc(F)cc2)nc2cnc(N3CCOCC3)nc21	none (no result: Bst PK mod)
CC(C)(C)c1cc2c(O)c(c1)Cc1cc(C(C)(C)C)cc(c1O)Cc1cc(C(C)(C)C)cc(c1O)Cc1cc(C(C)(C)C)cc(c1O)Cc1cc(C(C)(C)C)cc(c1O)Cc1cc(C(C)(C)C)cc(c1O)Cc1cc(C(C)(C)C)cc(c1O)Cc1cc(C(C)(C)C)cc(c1O)C2	none (no result: Bst PK mod)
COc1ccc(NS(=O)(=O)c2cccc(C(=O)O)c2)cc1	none
CCN(CC)CCCn1c(-c2ccccc2)nc2c(NCc3ccccc3)nc(C)nc21	HSD17B inh 20µM (no result: Bst PK mod, FLuc inh)
Cc1cc(=O)oc2cc(OCC(=O)N3CCCC(C)C3)ccc12 (configuration not stated)	HSD17B inh 32µM
O=C(O)C1CCC(CNc2c(NC3CCCCC3)c(=O)c2=O)CC1 (configuration not stated)	none (no result: Bst PK mod, ERK AVP block)
O=C1[C@@H]2[C@H]3[C@H](O)[C@H](O)C/C(=N/OC[C@@H](O)COCc4ccco4)[C@H]3CC[C@H]2C(=O)N1c1ccc(F)cc1F	none (no result: Bst PK mod)
Cn1nc(-c2ccc(Cl)cc2)c2cc(C(=O)NCCCN3CCOCC3)sc21	HADH2 inh inconclusive, HSD17B inh 31.6µM (no result: Bst PK mod)
CCCS(=O)(=O)NCc1cn2cccc(C)c2n1	HSD17B inh 32µM
c1ccc(CNc2nc(-c3ccc4c(c3)OCO4)nc3ccccc23)cc1	HADH2 inh inconclusive, ERK AVP block 20µM, HSD17B inh inconclusive (no result: Bst PK mod)
Cc1ccc(S(=O)(=O)C(C#N)c2nc3ccccc3nc2N2CCC(C)CC2)cc1 (configuration not stated)	none
CN(C)S(=O)(=O)c1ccc(N2CCN(S(=O)(=O)c3ccc(F)cc3)CC2)c(Cl)c1	Bst PK mod 6.1
CC(C)=CCC/C(C)=C/CO/N=C1/C[C@@H](O)[C@@H](O)[C@@H]2[C@@H]3C(=O)N(C4CCCCC4)C(=O)[C@H]3CC[C@H]12	none (no result: Bst PK mod)
CCCCCNC(=O)c1ccc2c(=O)n(CC3CCCO3)c(=O)[nH]c2c1 (configuration not stated)	HADH2 inh inconclusive, HSD17B inh 32µM
C/C(CCN1CCCCc2nc(C)c(C)cc21)=N\O[C@@H](C)c1cc(-c2c(C)cc(C)cc2C)no1	none (no result: Bst PK mod)
CC(C)CCCC(C)C1CCC2C3CC=C4CC(O)CCC4(C)C3CCC12C (configuration not stated)	none (no result: Bst PK mod, HADH2 inh, FLuc inh)
CCN(CC)c1ccc(C(=S)N2CCN(c3ccccc3)CC2)cc1	HADH2 inh 13µM, ERK AVP block 32µM
Cc1cccn2c(=O)c3cc(C(=O)NC(C)c4ccccc4)c(=N)n(CCCn4ccnc4)c3nc12 (configuration not stated)	HADH2 inh inconclusive, HSD17B inh 6.3µM
Cc1cccn2c(=O)c3cc(C(=O)NCc4cccnc4)c(=N)n(C(C)C)c3nc12	HADH2 inh inconclusive, HSD17B inh 32µM
CC(=O)N1C(=O)c2cccc3cccc(c23)C(=O)N1C(C)=O	HADH2 inh 16µM, HSD17B inh 25µM
COCCNC(=O)c1ccc(-n2c(=O)c(=O)[nH]c3ccccc32)cc1	none (no result: Bst PK mod, FLuc inh, ERK AVP block)
CCOC(=O)N1CCN(c2ncnc3c2[nH]c2ccc(OC)cc23)CC1	none (no result: HADH2 inh, ALOX15 inhib, ERK AVP block, HSD17B inh)
C=CCC1C=CC(Oc2ccc(F)cc2C)C(CO)O1 (configuration not stated)	none (no result: Bst PK mod, FLuc inh)
c1ccc(Nc2nc(-c3ccc4c(c3)OCO4)nc3ccccc23)cc1	HADH2 inh inconclusive, ALOX15 inhib inconclusive, ERK AVP block 15.8µM, HSD17B inh 31.6µM (no result: Bst PK mod)
CC1(NC[C@@H](O)COc2cccc3[nH]ccc23)CCC(C(C)(C)NC(=O)CBr)CC1 (some centres not stated)	none (no result: Bst PK mod, ALOX15 inhib, ERK AVP block, HSD17B inh)
COc1cc2c3c(c1)/C(=C1/SC(NC(C)=O)=NC1=O)C(=O)N3C(C)(C)C=C2C	HADH2 inh inconclusive, HSD17B inh 20µM
CC(C)(CS)C(=O)N1CCC[C@H]1C(=O)O	HADH2 inh inconclusive (no result: Bst PK mod)
c1ccc(CNc2ccnc(-c3ccoc3)n2)cc1	none (no result: Bst PK mod)
Cc1oc(-c2ccc(F)cc2)cc1-c1nn2c(-c3ccoc3C)nnc2s1	HADH2 inh 25µM, ALOX15 inhib inconclusive, ERK AVP block inconclusive, HSD17B inh inconclusive (no result: Bst PK mod)
CC(C)CNS(=O)(=O)c1ccc(CCC(=O)N2CCN(Cc3ccc4c(c3)OCO4)CC2)cc1	Bst PK mod 2.83
C=C1CCC2C(CC2(C)C)C(=C)CC/C1=N/O (configuration not stated)	none (no result: Bst PK mod, HADH2 inh, FLuc inh)
CCOc1ccc(NS(=O)(=O)c2ccc3[nH]cc(C(=O)N(CC)CC)c(=O)c3c2)cc1	Bst PK mod inconclusive, HSD17B inh 32µM
Cn1c(-c2ccc(CN3CCCCC3)o2)nc2ccccc21	FLuc inh 13µM, HSD17B inh 25µM
O=C(c1cc2ccccc2oc1=O)N1CCCC1	none
Cc1oc2c(CN3CCCC3)c(O)ccc2c(=O)c1Oc1ccccc1Br	HADH2 inh 32µM, HSD17B inh 32µM
COc1ccc(OC)c(Nc2nc(N)nc(-c3cc4ccccc4o3)n2)c1	HSD17B inh inconclusive
COCCn1c(=O)c(-c2ccc(Cl)cc2)nc2cnc(Oc3ccc(OC)cc3)nc21	HSD17B inh inconclusive (no result: Bst PK mod)
O=C(Cn1nnc(-c2ccccc2NC(=O)c2ccccc2F)n1)NCc1ccco1	HSD17B inh inconclusive
Cc1ccccc1CS(=O)(=O)c1nnc([C@H](CC(C)C)NC(=O)OC(C)(C)C)o1	HADH2 inh 2.5µM, ALOX15 inhib inconclusive
COCCn1c(SCc2csc(-c3ccccc3)n2)nc2ccccc21	ERK AVP block 25.1µM
O=c1[nH]c2ccc(S(=O)(=O)N3CCN(Cc4ccccc4)CC3)cc2[nH]c1=O	HSD17B inh 31.6µM
C[C@@]1(C(=O)O)NCCc2cc(O)c(O)cc21	HADH2 inh 16µM, ERK AVP block inconclusive (no result: Bst PK mod)
O=C(c1cc(-c2ccccc2O)on1)N1CCc2ccccc2C1	ERK AVP block inconclusive (no result: Bst PK mod)
O=C(c1cc(-c2ccc(O)cc2)on1)N1CCc2ccccc2C1	HADH2 inh inconclusive, ALOX15 inhib 15.8µM, ERK AVP block 31.6µM (no result: Bst PK mod)
CCCCc1cc(=O)oc2c(CN3CCCC3)c(O)ccc12	none (no result: HADH2 inh, ALOX15 inhib, ERK AVP block, HSD17B inh)
CCN(CC)CCCn1c(-c2ccccc2)nc2c(N3CCOCC3)nc(C)nc21	HSD17B inh 31.6µM (no result: Bst PK mod, FLuc inh)
CCOc1ccc(Nc2nc(NCCN3CCOCC3)nc(OC)n2)cc1	Bst PK mod 6.3
CC(C)CC1OCCC=CC1C (configuration not stated)	none (no result: Bst PK mod, FLuc inh)
CC(=O)NC(CC(=O)O)C(=O)NC(CCC(=O)O)C(=O)O (configuration not stated)	none (no result: Bst PK mod, HADH2 inh, FLuc inh)
